Assay outcomes: PubChem, National Center for Advancing Translational Sciences (NCATS)
HT1080 IDH1KD tx = qHTS for induction of synthetic lethality in tumor cells producing 2HG: qHTS for the HT-1080-IDH1KD cell line. HT-1080 IDH1 knockdown viability, ATP luminescence, 48 h. Potency, µM (highest dose often 46.1 µM), for inactives: at the top dose activity, negative = toxicity, usual class: cytotoxic. 2% of 360,000 active. AID 686971, 2013;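 also: 0% = DMSO wells and -100% = cell-free medium wells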
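Luminescent ATP read-out (CellTiter-Glo, 10 min at room temperature) after 48 h compound exposure at 37 °C gave viability of IDH1-knockdown HT-1080 cells. Activity was normalised to DMSO and cell-free wells, then fitted as concentration-response curves.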
S2 tox = Viability Counterscreen for Primary qHTS for Inhibitors of ATXN expression; S2 cells (HEK-293 line with an ATXN2-luciferase reporter) viability, CellTiter-Fluor protease fluorescence, 24 h; 0.49% of 400,000 active; AID 651635, 2014; Potency, µM (titrated, usually from 56.7 µM), actives largely listed as cytotoxic; also: nearly all actives have a fitted effect of over 40% in size
HepG2 tox = qHTS for Inhibitors of TGF-b: Cytotox Counterscreen; 0.76% of 410,000 active; HepG2 CAGA-GFP viability, ATP luminescence, 18 h; AID 588856, 2011; Potency, µM (highest dose often 46.1 µM), inactives show top-dose activity change, negative = cytotoxicity, actives largely listed as cytotoxic
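HepG2 CAGA-GFP cells (1000/well, DMEM with 1% FBS) received compound, then TGF-beta at 500 pg/mL final, and were incubated 18 hours at 37 degrees C. Viability was read by CellTiter-Glo luminescence. Media-only wells were set as complete cell-killing and DMSO as no toxicity.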
HT1080-NT tox = qHTS for induction of synthetic lethality in tumor cells producing 2HG: qHTS for the HT-1080-NT fibrosarcoma cell line. HT-1080-NT fibrosarcoma viability, CellTiter-Glo ATP luminescence, 48 h. Potency, µM (doses to about 46.1 µM), inactives show at the top dose activity, negative = less viability, actives largely listed as cytotoxic. 1.6% of 360,000 active. AID 686970, 2013;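 also: NT is the 2HG producing partner of a matched IDH1 knockdown line; 0% = DMSO-treated cells and -100% = media-only wells without cells; nearly all actives have a fitted effect of over 55% in size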
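Read-out is CellTiter-Glo luminescence after 10 minutes at room temperature, following 48 hours' compound treatment of HT-1080-NT cells (750 cells/well, RPMI, 5% FBS, 37 degrees C).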
TGFb inhibitor = qHTS for Inhibitors of TGF-b | HepG2 CAGA-GFP TGF-b/SMAD3 reporter, GFP fluorescence, 18 h; TGF-beta stimulated, 500 pg/mL final | Potency, µM (series often up to 46.1 µM), without a hit: top-dose activity, negative = inhibition, usual class: inhibitors | 1.2% of 410,000 active; also: % is scaled to controls: 0 for no effect and ±100 for the full control effect; nearly all actives have a fitted effect of over 65% in size
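Per well, imaged GFP fluorescence of HEPG2 CAGA-GFP cells gives the signal; cells get compound, then TGF-beta (500 pg/mL final), 18 h at 37 degrees C; %Activity versus -TGF-beta and +DMSO controls.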
ATXN2 expr inh = Primary qHTS for Inhibitors of ATXN expression; AID 1745845, 2022; Potency, µM (titrated, usually from 57 µM), inactives show at the top dose activity change, negative = inhibition, most hits filed as inhibitors; 0.72% of 360,000 active; HEK-293 ATXN2-luciferase reporter, luminescence, 24 h; also: % is scaled to controls: 0 for no effect and ±100 for the full control effect; nearly all actives have a fitted effect of over 55% in size
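qHTS (up to 57 uM final) was run with 24 h compound exposure of reporter cells at 37 °C. Each well was multiplexed: SteadyGlo luminescence measured ATXN2-luciferase expression after a fluorogenic Gly-Phe-AFC viability readout (25 uM final).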
* = called active by the depositor; [ ] = another dose, or the depositor's remark. In the library only some 3.8% were active in any assay of this set; here they are far more common. Calls follow the shape of the dose curve; as a rule, active = well fitted curve in the direction sought with a large enough effect; inconclusive = small, poorly fitted or top-dose-only effect, or another doubt; inactive = no such curve, though single readings can be large; an effect the other way counts as inactive or inconclusive. Potency is read from the fitted curve at half-maximal effect.

How did CCc1ccc(-c2csc(NC(=O)C3=NN(c4ccccc4)C(=O)CC3)n2)cc1 do in these assays?
HT1080 IDH1KD tx: inconclusive; S2 tox: inactive; HepG2 tox: -14%; HT1080-NT tox: inconclusive; TGFb inhibitor: -29%

What do the screens show for `COCCNC(=S)N/N=C(\C)c1ccccc1OC`?
HT1080 IDH1KD tx: 6%; S2 tox: inactive; HepG2 tox: 0%; HT1080-NT tox: 19%; TGFb inhibitor: -9%; ATXN2 expr inh: 3%

How did COc1ccc(C(=O)Oc2c(Sc3ccc(C)cc3)c(C)nn2C(C)(C)C)cc1OC do in these assays?
S2 tox: inactive; HepG2 tox: -17%; TGFb inhibitor: inconclusive; ATXN2 expr inh: -17%

Results for COc1ccc(N2C(=O)C(Cl)=C(Oc3cccc(OC)c3)C2=O)cc1 ?
HT1080 IDH1KD tx: 21µM*; S2 tox: inactive; HepG2 tox: -33%; HT1080-NT tox: 18µM*; TGFb inhibitor: -4%; ATXN2 expr inh: -15%[11.3 µM]

What do the screens show for `CCOC(=O)c1sc(N(Cc2ccccc2)C(=O)COC(=O)c2ccccc2O)nc1C`?
HT1080 IDH1KD tx: 2%; S2 tox: inactive; HepG2 tox: 2%; HT1080-NT tox: 12%; TGFb inhibitor: -1%; ATXN2 expr inh: 23%

Results for Cc1cccc(C)c1OCCCn1c(CCNC(=O)C2CCCCC2)nc2ccccc21 ?
HepG2 tox: -94%; TGFb inhibitor: 11µM*

How did O=C(Nc1nc(-c2ccc(Cl)cc2)cs1)NC1CCCCC1 do in these assays?
HT1080 IDH1KD tx: inconclusive; S2 tox: inactive; HepG2 tox: -35%; HT1080-NT tox: -25%; TGFb inhibitor: 11µM*; ATXN2 expr inh: -10%

What do the screens show for `COc1ccc(N=Nc2nc(-c3ccccc3)c(-c3ccccc3)[nH]2)cc1`?
HT1080 IDH1KD tx: -2%; S2 tox: inconclusive; HepG2 tox: 5%; HT1080-NT tox: -9%; TGFb inhibitor: inconclusive; ATXN2 expr inh: -5%

Results for O=[N+]([O-])c1ccc(O)c(/C=N/Nc2ccccn2)c1 ?
HT1080 IDH1KD tx: 10µM*; S2 tox: inactive; HepG2 tox: -83%; HT1080-NT tox: 12µM*; TGFb inhibitor: inconclusive; ATXN2 expr inh: 2.8µM*

Results for O=S(=O)(c1ccc(Cl)cc1)N1CCN(c2nc(Nc3cc(Cl)ccc3O)nc3ccccc23)CC1 ?
HT1080 IDH1KD tx: 19%[32.3 µM]; HT1080-NT tox: 11%[32.3 µM]

What do the screens show for `CC1C/C(=C/c2ccncc2)C(=O)/C(=C/c2ccncc2)C1` (stereo not drawn)?
HT1080 IDH1KD tx: 3.7µM*; S2 tox: inconclusive; HepG2 tox: 5.6µM*; HT1080-NT tox: inconclusive; TGFb inhibitor: 5.6µM*

Results for OCCN1CCN(CC/C=C2/c3ccccc3Sc3ccc(Cl)cc32)CC1 ?
HT1080 IDH1KD tx: inconclusive; S2 tox: inconclusive; HepG2 tox: -106%; HT1080-NT tox: inconclusive; TGFb inhibitor: inconclusive; ATXN2 expr inh: inconclusive

What do the screens show for `O=C(C[N+]12CCCc3cccc(c31)CCC2)c1ccccc1`?
HepG2 tox: -35%; TGFb inhibitor: inconclusive

What do the screens show for `C/C(=N/NC(=O)c1cccs1)c1ccc(NC(=O)COc2ccc(Cl)cc2Cl)cc1`?
HT1080 IDH1KD tx: -16%; S2 tox: 11µM*; HepG2 tox: 3%; HT1080-NT tox: -8%; TGFb inhibitor: 1%; ATXN2 expr inh: 13µM*

How did Cc1cnc(NC(=O)CN2CCN(c3ccccn3)CC2)s1 do in these assays?
HT1080 IDH1KD tx: 3%; S2 tox: inconclusive; HepG2 tox: -22%; HT1080-NT tox: 20%; TGFb inhibitor: inconclusive; ATXN2 expr inh: 8.9µM*

What do the screens show for `c1csc(CNc2ncnc3sccc23)c1`?
HT1080 IDH1KD tx: 26µM*; S2 tox: inactive; HepG2 tox: 1%; HT1080-NT tox: -9%; TGFb inhibitor: -20%; ATXN2 expr inh: -14%
